# Bioassay records from PubChem BioAssay.
# RecA intein inh – blocks M. tuberculosis RecA intein splicing. P9WHJ3. cell-free RecA intein splicing, fluorescence. inhibition, % (test concentration not listed). 290,000 compounds, 0.75% hits; in the data active = inhibition above about 30%; inconclusive = no clear call, values can overlap the other calls;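 note: 0% = vehicle wells and 100% = reference inhibitor control wells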
# RmlCD inh 1536 – inhibitors of Mycobacterium tuberculosis RmlC and RmlD coupled enzymes; 160,000 compounds, 0.03% hits; AID 1533; P9WH09+P9WH11; RmlC+RmlD coupled enzyme assay, percent inhibition; primary screen in compound mixtures; inhibition, % at 3.6 µM; in the data active = inhibition mostly above about 34%, no sharp cut-off; inconclusive = no clear call, values can overlap the other calls; inactive = mostly below about 22%
# Target sequence (P9WH09 whole entry, looked up): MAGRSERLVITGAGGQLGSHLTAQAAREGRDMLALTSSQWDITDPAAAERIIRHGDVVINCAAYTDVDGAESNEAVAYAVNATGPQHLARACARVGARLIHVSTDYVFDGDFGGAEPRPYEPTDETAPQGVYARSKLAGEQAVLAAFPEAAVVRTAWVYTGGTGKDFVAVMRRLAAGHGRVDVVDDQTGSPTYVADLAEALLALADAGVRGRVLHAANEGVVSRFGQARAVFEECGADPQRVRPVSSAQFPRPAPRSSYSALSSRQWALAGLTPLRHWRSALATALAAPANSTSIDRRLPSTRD
# Target sequence (P9WH11 whole entry, looked up): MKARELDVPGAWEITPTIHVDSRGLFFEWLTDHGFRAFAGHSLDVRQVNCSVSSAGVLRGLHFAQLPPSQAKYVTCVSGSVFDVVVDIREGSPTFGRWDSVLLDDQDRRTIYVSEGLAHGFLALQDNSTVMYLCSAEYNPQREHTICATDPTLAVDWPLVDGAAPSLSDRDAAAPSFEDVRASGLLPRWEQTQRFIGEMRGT
# GFP chromo cs – counter-screen GFP chromophore formation inhibition; EC50, µM; 2,100 compounds, 83% hits; shares compounds with RecA intein inh; cell-free GFP chromophore formation, fluorescence; call rule not given here
# Numbers without * were called inactive; ? = inconclusive; · = no result given; ! = not active in a repeat. The list is not random: actives were taken first. Their share in the collection is about 0.77%.
SMILES,RecA intein inh,RmlCD inh 1536,GFP chromo cs
CCCSc1cc(NCCOC(C)=O)c([N+](=O)[O-])c2nonc12,8,-7,·
O=C1C(c2ccccc2)=C(N2CC2)c2ccccc21,6,3,·
Cc1ccc(-n2nc(C)c3c2OC(N)=C(C#N)C3c2ccc(C)o2)cc1 (stereo not given),80*,·,17*
COc1ccc(OC)c2c1C(=O)c1ccccc1C2=O,-2,-14,·
CSCCNCc1c(C(=O)N2CCOCC2)nc2c(C)cccn12,6,3,·
Cc1ccc(-c2ccc(/C=C3\SC(N4CCOCC4)=NC3=O)o2)cc1,-26,6,·
CCOc1ccc(-n2nnnc2-c2nc3ccccc3s2)cc1,-2,6,·
COc1ccccc1-c1cc(C(F)(F)F)nc(S(=O)(=O)CCCC(=O)N2CCCCC2C)n1 (stereo not given),56*,-16,7.2*
O=C1/C(=C/c2cccc([N+](=O)[O-])c2)CCc2ccccc21,45*,3,29*
CCOc1cc(/C=C2/C(=N)N3C(=NC2=O)SN=C3S(C)(=O)=O)ccc1OC(=O)c1ccco1,10,·,·
COC1(OC)N=C(N)C2(C#N)C(c3ccc(F)cc3)C12C#N (stereo not given),0,9,·
Cc1ccc(-n2nc(C)c3c2OC(N)=C(C#N)C3c2ccco2)cc1 (stereo not given),69*,7,11*
O=[N+]([O-])c1c(Nc2ccccc2)ccc2nonc12,1,7,·
COc1ccccc1NC(=O)CN1CCN(CC(=O)Nc2ccccc2Cl)CC1,0,·,·
O=C1CCCCCCCN1Cc1ccccc1,-1,·,·
CC(=O)OCCCNc1cc(SCc2ccco2)c2nonc2c1[N+](=O)[O-],78*,2,14*
Cc1ncc(CO)c(CNc2ccc(-c3nc4ccccc4[nH]3)cc2)c1O,-4,·,·
CCOC(=O)c1nnn(-c2nonc2-n2cccc2)c1CN1CCC(C)CC1,10,15,·
CC1=NN(c2ccc(C(=O)O)cc2)C(=O)/C1=C/c1ccc(-c2ccccc2F)o1,8,·,·
COc1ccc(N(C(=O)Cc2cccs2)C(C(=O)NC2CCCC2)c2ccncc2)cc1 (stereo not given),-5,·,·
S=C(Nc1ccc(Cl)cc1)c1nc2ccccc2s1,1,-9,·
O=C(O)Cc1ccc(NC(=O)CCN2C(=O)c3ccc([N+](=O)[O-])cc3C2=O)cc1,-7,3,·
Cc1nn(-c2ccccc2)c(Oc2ccccc2)c1C=O,1,10,·
COC(=O)Cc1c[nH]c2cccc(OCC(O)CN(Cc3ccc([N+](=O)[O-])cc3)C(C)(C)C)c12 (stereo not given),4,6,·
CCOc1cc(C2C(C#N)=C(N)Oc3n[nH]c(-c4ccccc4)c32)ccc1O (stereo not given),83*,8,6.4*
SMILES,RecA intein inh,RmlCD inh 1536,GFP chromo cs
Cc1ccc(/C=C2\SC(N3CCN(C(c4ccccc4)c4ccccc4)CC3)=NC2=O)o1,33*,-1,>38
CC1=C(C(=O)Nc2ccccc2F)C(c2cccs2)C2=C(CCCC2=O)N1 (stereo not given),-2,9,·
COc1ccc(C2C(C#N)=C(N)Oc3c2c(-c2ccccc2)nn3-c2ccccc2)c(OC)c1OC (stereo not given),6,-10,·
CCOc1cccc(C(=O)Nc2cccc(NC(=O)c3ccco3)c2)c1,9,35,·
COC(=O)C1CN(C#N)N(c2ccc(Cl)cc2)C12c1ccccc1-c1ccccc12 (stereo not given),44*,·,9.8*
OC1(c2ccc(Br)cc2)CCN(Cc2cccc(Br)c2)CC1,3,·,·
CCCOc1ccc(N2C(=O)CC(N(CCc3ccc(OC)cc3)C(=O)/C=C/C(=O)O)C2=O)cc1 (stereo not given),4,12,·
Cc1cc(C)cc(Oc2coc3cc(OC(=O)c4cccs4)ccc3c2=O)c1,34*,-5,>38
COc1ccccc1/C=C1\Oc2cc(OC(=O)N3CCOCC3)ccc2C1=O,-1,7,·
CCOC(=O)c1c(C)sc2c1N(C(=O)CCl)c1cc(Cl)ccc1S2,55*,3,1.6*
Nc1c(C(=O)C2CC2)sc2nc(-c3cccs3)cc(C(F)(F)F)c12,0,·,·
CC1(C)CCC(=O)N(c2ccc(OC(F)(F)F)cc2)C1=O,-2,·,·
COc1cc(/C=C/C(=O)OCC(=O)Nc2ccccc2Sc2ccc(Cl)cc2)ccc1O,36*,8,>38
O=[N+]([O-])c1cnccc1Nc1cccc(F)c1,3,·,·
CC(C)[n+]1ccn(C2=C([O-])c3ccccc3C(=O)/C2=N\S(=O)(=O)c2ccccc2)c1,31*,·,21*
Cc1cccc(C)c1NC(=O)c1nc(S(=O)(=O)Cc2ccccc2)ncc1Cl,36*,·,17*
O=C(CSC1=NCCS1)Nc1nc2ccccc2s1,28,·,·
Cc1cccc(CS(=O)(=O)c2ncc(Cl)c(C(=O)Nc3c(C)cccc3C)n2)c1,46*,·,9.9*
COc1ccc(C(=O)/C=C/Sc2nc3ccccc3o2)cc1,46*,-4,>38
Cc1ccc(Oc2coc3cc(OC(=O)c4cccs4)ccc3c2=O)cc1,12,·,·
CC[C@@H](CO)NC(=O)[C@@H]1C=C2c3cccc4c3c(cn4C)C[C@H]2N(C)C1,62*!,·,>38
CCOc1cccc(-c2cc(=O)[nH][nH]2)c1,97*,·,2.5*
Cc1ccc(NC(=O)c2nc3nccc(C)n3n2)c(C)c1,0,2,·
Cc1cccn2c(CNCC3(c4ccccc4)CCCC3)c(C(=O)N3CCOCC3)nc12,2,5,>38
CCN(CC)S(=O)(=O)c1cc(NC(=O)CN2C(=O)NC(C)(c3ccccc3)C2=O)ccc1C (stereo not given),3,·,·
SMILES,RecA intein inh,RmlCD inh 1536,GFP chromo cs
CC(=O)c1ccc(-c2cccc(-c3nc4ccccn4c3NC3CCCCC3)c2)cc1,32*,·,0.38*
O=C(CCl)NC(=O)NC12CC3CC(CC(C3)C1)C2,59*,3,29*
COc1ccc(/C=N/OCC(=O)N=Nc2c(O)[nH]c3ccc(Br)cc23)cc1OC,·,4,·
O=C(COC(=O)C1CCN(c2ccc(C(F)(F)F)cn2)CC1)c1ccccc1Cl,3,·,·
O=C(CCNc1cccc(F)c1)c1cccc([N+](=O)[O-])c1,32*,·,>38
Cc1ccc([C@H]2C(C#N)=C(N)Oc3cc(C)oc(=O)c32)o1,7,·,·
Cc1ccn(CCC(=O)Nc2ccc3c(c2)OCO3)n1,3,·,·
Clc1ccc(CSC(Cn2ccnc2)c2ccc(Cl)cc2Cl)cc1 (stereo not given),42*,·,23*
C/C(CC(=O)Nc1cc(C)ccn1)=N\NC(=O)c1cccc(C)c1,70*,-7,18*
CCCCOc1ccc(NS(=O)(=O)c2ccc(-n3cnnn3)cc2)cc1,0,·,·
CCC(=O)Nc1c(C)nn(C(=O)CC)c1C,57*,·,>38
COC(=O)C(CCSC)NC(=O)CNS(=O)(=O)c1ccc(F)cc1 (stereo not given),2,·,·
CCNC(=O)c1sc2cc(C)ccc2c1Cl,1,3,·
COc1ccc(C(C(=O)NC2CCCCC2)N(CC2CCCO2)C(=O)C2COc3ccccc3O2)cc1OC (stereo not given),0,·,·
CCN(CC)S(=O)(=O)c1cc(NC(=O)CN2C(=O)NC3(CCCc4ccccc43)C2=O)ccc1C (stereo not given),3,6,·
COc1cc(NC(=O)c2ccc3c(c2)OCO3)c2ncccc2c1,-2,·,·
CC(=O)Nc1cccc(C(=O)OCCCOc2ccc(F)cc2)c1,0,·,·
CC[N+](C)(C)CC/C=C1/c2ccccc2Sc2ccc(Cl)cc21,14,12,·
CC(Oc1ccc(Cl)cc1Cl)C(=O)NC1=NN(c2ccccc2)C(=O)C1 (stereo not given),15,-5,·
